Shown are actives, neighbours in structure and some others; about 6.2% of the full set was active somewhere.
Gal4-VP16 FLuc: inhibits Gal4-VP16 luciferase reporter, ROR gamma counter-screen; Drosophila S2 Gal4-VP16 UAS-luciferase, luminescence, 20 h; Potency, µM (top dose mostly 53.6 µM), without a hit: at the top dose activity, negative = inhibition, actives largely listed as inhibitors; 310,000 tested, 3.5% active; AID 2546;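 also: Gal4-VP16 expression switched on by copper sulfate through the metallothionein promoter; nearly all actives have a fitted effect of over 50% in size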
RORgamma inh: ROR gamma (mouse) transcription inhibition. Drosophila S2 Gal4-RORgamma UAS-luciferase reporter, 20 h. Potency, µM (titrated, usually from 53.6 µM), for the others: at the top dose activity change, negative = inhibition, usual class: inhibitors. 310,000 tested, 5.4% active. P51450; also: nearly all actives have a fitted effect of over 60% in size
Target sequence (P51450 whole entry, looked up, the tested form may be a part): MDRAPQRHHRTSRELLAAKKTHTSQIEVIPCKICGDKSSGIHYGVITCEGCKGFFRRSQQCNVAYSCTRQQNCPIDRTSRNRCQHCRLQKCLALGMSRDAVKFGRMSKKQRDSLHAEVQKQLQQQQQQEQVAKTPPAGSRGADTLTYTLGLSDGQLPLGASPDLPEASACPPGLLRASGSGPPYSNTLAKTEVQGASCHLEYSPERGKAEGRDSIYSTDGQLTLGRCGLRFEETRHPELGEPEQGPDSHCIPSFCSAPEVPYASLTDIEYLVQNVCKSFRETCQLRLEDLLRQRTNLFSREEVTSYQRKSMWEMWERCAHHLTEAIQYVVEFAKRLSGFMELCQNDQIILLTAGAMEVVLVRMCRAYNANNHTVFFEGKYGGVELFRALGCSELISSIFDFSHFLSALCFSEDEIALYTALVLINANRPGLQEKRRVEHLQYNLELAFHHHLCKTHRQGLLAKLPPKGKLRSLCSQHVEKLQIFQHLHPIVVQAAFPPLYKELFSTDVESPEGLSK
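Schneider cells (Drosophila), stable Gal4 DBD–ROR gamma + UAS-luc; 1 hr cmpd preincubation; Cu2+ induction 700 uM final; 20 hr ambient; luminescence.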
Luc counter: Kinase-Glo luciferase inhibition (counter-screen); Q27757; Kinase-Glo luciferase, ATP luminescence, 8 min; Potency, µM (doses to about 38.3 µM), for inactives: at the highest dose activity change, negative = inhibition, most hits filed as inhibitors; 200,000 tested, 0.28% active; AID 1379; also: nearly all actives have a fitted effect of over 60% in size
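Kinase-Glo luciferase light output from ATP and luciferin was measured with 10 uM ATP, within the enzyme's linear range. Buffer: 50 mM imidazole pH 7.2, 50 mM KCl, 7 mM MgCl2, 0.01% Tween 20, 0.05% BSA; luminescence read after 8 min at ambient temperature.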
* marks the source's active call; other numbers are inactive results; ? = inconclusive; nt = not tested or not shown; [ ] = dose if it differs, or a comment. Calls follow the shape of the dose curve; as a rule, active = well fitted curve in the direction sought with a large enough effect; inconclusive = small, poorly fitted or top-dose-only effect, or another doubt; inactive = no such curve, though single readings can be large; an effect the other way counts as inactive or inconclusive. % is scaled to controls: 0 for no effect and ±100 for the full control effect; potency is read from the fitted curve at half-maximal effect.

SMILES	Gal4-VP16 FLuc	RORgamma inh	Luc counter
CCCn1nnc(NC(=S)NC(=O)c2ccc(-c3ccc(Br)cc3)o2)n1	2.5µM*	0.79µM*	nt
CCCN1C2CCCC1CC(NC(=O)Nc1ccc(C(C)C)cc1)C2 (stereo unspecified)	12%	-37%	-1%
C=C1C(=O)C=C2CN(C(=O)c3ccccc3)[C@@](Cc3ccc(F)cc3)(C(=O)OC)[C@@H]12	1.4µM*	3.2µM*	1%
CCc1ccc(CNC(=O)C2CCC(=O)N(CCc3ccc(Cl)cc3)C2)nc1 (stereo unspecified)	-8%	-7%	nt
Cc1nccn1CC(=O)N/N=C/c1cccs1	0%	-6%	nt
Cn1ccnc1SCC(=O)Nc1cccc2ccccc12	7%	-1%	6%
COc1ccc(NC(=O)c2ccc(N3C(=O)C4CC=C(C)CC4C3=O)cc2)c(OC)c1 (stereo unspecified)	5%	-5%	nt
CCCCC1=CC2=C(c3ccco3)C(=O)C(C)(OC(=O)c3ccc(OC)cc3)C(=O)C2=CN1CCc1c[nH]c2ccccc12 (stereo unspecified)	nt	nt	1%[7.66 µM]
O=C(NCc1ccccc1F)c1ccc2c(c1)OCCO2	?	-12%[1.91 µM]	nt
O=C(c1cc(-c2ccccc2Cl)on1)N1CCCC1	?	13µM*	nt
CCCNC(=O)OC[C@H]1O[C@@H](CCO/N=C2/[C@H]3O[C@@H]3[C@@H](O)[C@H]3[C@H]2CCn2c(=O)n(-c4ccccc4)c(=O)n23)C=C[C@@H]1Oc1ccc(OC)cc1	1%[10 µM]	1%[10 µM]	nt
COc1ccc(-c2nnc(SCc3ccccc3F)o2)cc1OC	-2%	28%	-5%
COc1ccc(NC(=O)CCCN2C(=O)/C(=C\c3ccco3)SC2=S)cc1	?	11µM*	0%
O=C(CCC(=O)Nc1ccc(Cl)cc1Cl)N/N=C/c1ccc([N+](=O)[O-])o1	16µM*	?	1%
Cc1ccc(C(=O)N2CCN(C)CC2)cc1S(=O)(=O)N1CCCCCC1	4%	-1%	nt
COc1cccc(-c2nnc(NC(=O)c3cccs3)s2)c1	4%	-32%	-5%
CCOC(=O)Cn1nnc(-c2ccc([N+](=O)[O-])cc2)n1	-10%	1%	-1%
Cc1cc(C)cc(C(=O)NC(=S)Nc2ccc3c(c2)OCCO3)c1	3.2µM*	?	nt
CN(C)/C=C(\C#N)C(=O)N/N=C/c1ccc(Cl)cc1	-7%	1%	-1%
Cc1cc(C)c(S(=O)(=O)NCc2ccccn2)c(C)c1	-19%	?	nt
O=C(CO/N=C/c1ccc(Cl)cc1Cl)NNC(=O)c1ccc(Cl)cc1Cl	?	0.089µM*	nt
COCCn1c(COc2ccc(OC)cc2)nc2ccccc21	4%	-29%	-27%
O=C(NC1CCN(C(=O)Nc2cccc(F)c2)CC1)C1CCCCC1	0%	-2%	-2%
CC1=CC(C)(C)NC(=S)N1c1ccc(C)cc1	3.5µM*	1.6µM*	-1%
CCOc1ccc(C(NC(=O)CC)c2c(O)ccc3ccccc23)cc1 (stereo unspecified)	-15%	15%	nt
SMILES	Gal4-VP16 FLuc	RORgamma inh	Luc counter
CCCNC1=C(N(C(C)=O)c2cccc(F)c2)C(=O)c2ccccc2C1=O	?	?	-3%
Cc1ccc(S(=O)(=O)NC(=O)NC2CCCCCCC2)cc1	-9%	2%	nt
COc1ccccc1C1CCN(C(=O)c2cccc([N+](=O)[O-])c2)CC1	-2%	7%	nt
CN(C)c1ccc(N=Cc2ccco2)cc1	?	?	11µM*
COc1ccc(NS(=O)(=O)c2ccc(O)c(NC(=O)c3cc4c(C)nn(-c5ccc(F)cc5)c4s3)c2)cc1	22µM*	?	2%
O=C(Nn1c(-c2ccc(Br)cc2)nc2ccccc2c1=O)c1ccc([N+](=O)[O-])cc1	-10%	?	0%
O=C(N/N=C\c1ccc(-c2ccccc2[N+](=O)[O-])o1)C1COc2cc3ccccc3cc2O1 (stereo unspecified)	-15%	?	-5%
C=CCNC(=O)/C(C#N)=C/c1cn(-c2ccccc2)nc1-c1cccs1	-3%	-6%	-2%
Cc1ccc(C2=NN(S(=O)(=O)c3ccccc3)C(c3ccccc3O)C2)cc1 (stereo unspecified)	?	32%	0%
Cc1cccc(N2C(=O)CCC2=O)c1	-4%	-9%	1%
CC1CCCN(S(=O)(=O)c2ccc(C(=O)Nc3nnc(-c4ccccn4)o3)cc2)C1 (stereo unspecified)	-2%	1.8µM*	0%
CC(SC1=NCCS1)C(=O)Nc1nnc(-c2ccc(Br)cc2)s1 (stereo unspecified)	10µM*	8.9µM*	3%
O=C(COc1ccccc1C(=O)NCc1ccncc1)Nc1ccc(Br)cc1	0%	22%	4%
Cc1cccc(COC(=O)Nc2ccc(NC(=O)c3ccccc3Cl)cc2)c1	13%	-3%	nt

Screening results (PubChem BioAssay)
